Screening results as filed in PubChem BioAssay.
Pf Dd2 inh: blocks in vitro growth of P. falciparum Dd2. actives 4.3% (n = 120,000). AID 1347417. Potency, µM (top dose mostly 28.9 µM), actives largely listed as inhibitors. P. falciparum Dd2 growth, SYBR Green, 72 h; active = well fitted inhibition curve with a large enough effect; also: nearly all actives have a fitted effect of over 65% in size
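Infected erythrocytes (Dd2, 0.3% parasitemia, 2.5% hematocrit final) are added to compound in RPMI-1640/Albumax II medium, grown 72 h at 37C in low oxygen, then lysed with saponin/Triton-X containing SYBR Green and read by fluorescence.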
A number is an active result; - = inactive; [ ] = another dose, or the depositor's remark. The full list was thinned out, with hits kept by preference.

SMILES	Pf Dd2 inh
CCC12CN3CC(CC)(CN(C1)C3c1ccc(OCc3ccccc3)cc1)C2=O (configuration not stated)	-
COc1cc(CNCCOc2cccnc2)ccc1OCC(O)CN1CCSCC1 (configuration not stated)	-
CN(Cc1ccsc1)c1cc(C2CC(O)C2)ncn1 (configuration not stated)	-
Cc1nonc1CN(C)C(=O)CC(c1ccccc1)c1cccc(Cl)c1 (configuration not stated)	-
Fc1ccc(NC(=S)N[C@H]2CO[C@H]3[C@@H]2OC[C@@H]3n2nnnc2-c2ccccc2)cc1	-
Cc1ccc(C2=NC3(CCN(C(=O)c4cccc(N(C)C)c4)CC3)ON2)cc1	-
Cc1ccc(CN2C(=O)[C@@H]3C[C@@H](O)CN3C3(CN(CC(C)C)C3)C2=O)o1	-
COc1ccc(Nc2cc(C)nc(-n3nc(C)cc3C)n2)cc1Cl	3.5µM
CC(=O)N1CCC(N[C@H]2CC(C)(C)[C@@H]3C[C@@](C)(O)CC[C@]23CCC(=O)NCCc2c[nH]c3ccccc23)CC1	-
CN(C)c1cccc(C(=O)N2CCN(c3cc(-c4ccc(Cl)cc4)[nH]n3)CC2)c1	-
CCN1CCc2c(sc(-n3cccc3)c2C(C)NC(=O)Nc2ccccc2C)C1 (configuration not stated)	-
CCC(=O)N1CCc2c(C(=O)NCc3cccc(F)c3)cccc21	-
CN1CCC([C@@H]2CN(S(=O)(=O)c3ccc(Cl)s3)C[C@H]2C(N)=O)CC1	-
CCCNC(=O)c1ccc2c(c1)N(Cc1cccc(C)c1)C(=O)c1ccccc1S2	-
CC(=O)c1cccc(NC(=O)C2=CC(c3ccco3)=NS(=O)(=O)N2C)c1	-
Cc1ccc(NC(=O)c2c(NC(=O)c3ccccc3)sc3c2CCC3)cc1	-
CCCN1CCN(C(=O)C2CCc3ncc(-c4ccc(F)cc4)n3C2)CC1 (configuration not stated)	-
CCOCC(=O)N1CCCN(C(=O)C2CC2)c2ccccc21	-
COCc1cc(C)nc2sc3c(=O)n(-c4ccccc4C(F)(F)F)nnc3c12	-
CCc1ccc(N2CCn3c2nc2c3c(=O)n(C/C=C/c3ccccc3)c(=O)n2C)cc1	-
Cc1cc(O)c(CN2CCN(c3ccc(F)cc3)CC2)c2oc(=O)cc(C)c12	11µM
CC(C)CN1C(=O)c2cccn2CC1C(=O)N(C)Cc1cccnc1 (configuration not stated)	-
CCC(CC)C(=O)Nc1ccccc1SCc1cc(=O)c2cccc(C)c2[nH]1	-
CN(C1CCOCC1)C1CCN(C(=O)c2ccc(Cl)cc2)CC1	-
Cn1nccc1C(=O)N1CCC(N2CC(OCC3CC3)C23CCOCC3)CC1 (configuration not stated)	-
SMILES	Pf Dd2 inh
Cc1ccc(-c2noc([C@@H]3C[C@@H](O)CN3Cc3cccc(OC(F)(F)F)c3)n2)cc1F	-
COC(=O)c1ccc(CN2CCC(n3nccc3NC(=O)Cc3ccccc3)CC2)cc1	-
CC(C)COc1ccc(C(=O)N(Cc2ccc(N(C)C)cc2)Cc2ccco2)cc1	-
O=C(Nc1ccc(F)c(Cl)c1)c1cc(S(=O)(=O)N2CCCc3ccccc32)ccc1F	10µM
CS(=O)(=O)N1CCCCCCNC(=O)[C@@H]2C[C@@H](c3nc(-c4cccnc4)no3)C[C@@H]21	-
CCCNC(=O)CCc1ccnc(N2CCOCC2)c1	-
COc1ccc(-c2nc(-c3ccccc3)c(-c3ccc(F)cc3)[nH]2)c(OC)c1C	11µM
O=C1CC(c2ccccc2)N(Cc2ccc(C(F)(F)F)cc2)CCCCCN1 (configuration not stated)	-
CCCNC(=O)CN1C(=O)COc2ccc(S(=O)(=O)N3CCCC3)cc21	-
CC(=O)Nc1cccc(-c2cn3cccnc3n2)c1	-
CC(=O)Nc1ccc(NC(=O)Cn2cccc2-c2nc(-c3ccc(F)cc3)no2)cc1	-
COc1ccc(CCc2nc3nccc(-c4ccccc4)n3n2)cc1OC	-
COc1ccc(S(=O)(=O)c2c(O)c3ccc(C(=O)NCc4ccc(Cl)cc4)cc3[nH]c2=O)cc1	-
O=C(c1cccs1)c1cn(CCOc2ccccc2Cl)c2ccccc12	3.2µM
CCCn1c(C)cnc1CC1CCCN(S(=O)(=O)c2cc(OC)ccc2OC)C1 (configuration not stated)	1.3µM
COCc1ccc(C(=O)N2CC(=O)N(c3ccccc3C#N)CC2C)s1 (configuration not stated)	-
CN(C)c1nc2c(c(=O)[nH]1)CCN(Cc1ccc(Cl)cc1)CC2	-[5.79 µM]
CN(CC(O)COc1cccc(CNCCOc2ccccc2)c1)C1CCCCC1 (configuration not stated)	4.5µM
Cc1ccc(NC(=O)c2c(C)oc3ccc(O)c(CN(C)Cc4ccccc4)c23)c(C)c1	1.3µM
COc1cccc(N2C(=O)NC(=NC3CCCCC3)C23CCN(C(=O)c2cccnc2)C3)c1 (configuration not stated)	-
CC(C)(C)CN1CCOC[C@H]1c1ncc(-c2ccc(F)cc2F)[nH]1	-
O=C(CCc1nc2ccccc2[nH]1)N1CC2CC(C1)[C@H]1CCCC(=O)N1C2 (some centres not stated)	-
COc1ccccc1NC(=O)Nc1cccc(-c2nnc3n2CCCC3)c1	-
Cc1cccc(Cn2c(=O)n(Cc3ccccc3)c(=O)c3sc4ccccc4c32)c1	8.91µM
Cc1nn(C)c2c1c(-c1ccccc1)cc(=O)n2CC(=O)Nc1ccccc1C(F)(F)F	-
SMILES	Pf Dd2 inh
CN(Cc1cccc(-c2nn[nH]n2)c1)c1cc(C2CC(N)C2)ncn1 (configuration not stated)	-
CCC(=O)Nc1ccc(C2(C(=O)N3CCN(c4ccccc4)CC3)CCC2)cc1	-
CCOc1cc(=O)n2c(c1C(=O)Nc1cc(OC)ccc1OC)CCCC2	-
CC(=O)N1CCc2cc(Br)cc(S(=O)(=O)N3CCN(c4cccc(C(F)(F)F)c4)CC3)c21	10µM
COc1ccc(CN2C=C(C(=O)OCc3noc(C4CCCCC4)n3)C(C)=NS2(=O)=O)cc1	-
COc1ccccc1CCC(=O)N1CC(C(=O)N(C)C)C2(CCOCC2)C1 (configuration not stated)	-
CCOC(=O)c1c(C)sc(-c2c(-c3ccc4c(c3)OCCO4)[nH]c3c2c(=O)n(C)c(=O)n3C)c1O	8.91µM
COc1ccc(N2CCN(C(=O)COc3ccc(-c4nnc5n4CCCC5)cc3)CC2)cc1	0.71µM
CN1CCC(NC(=O)Cc2c[nH]c3ncc(-c4ccccc4)cc23)CC1	-
Cc1cc2cc(C(=O)N3CCC4(CCCN(CC5CC5)C4)C3)ccc2o1 (configuration not stated)	-
Cc1nc(C2CCN(C(=O)[C@H]3CNC[C@@H](C(=O)N4CCOCC4)C3)CC2)n[nH]1	-
COc1ccc(CCNC(=O)c2ccc(Cn3c(=O)c4ccccc4n(Cc4ccc(C)cc4)c3=O)cc2)cc1OC	-
COc1cccc([S+](=O)([O-])N2CC(N(C)c3ccccc3C)C2)c1	-
CSCC(=O)N1CCN2C(=O)c3cc(-c4ccccc4F)ccc3NC(=O)[C@H]2C1	-
CCn1ncc(N2CCCC(CC(=O)Nc3ccc(C)cc3C)C2)cc1=O (configuration not stated)	-
Cc1noc(-c2ccc(OC3CN(C(=O)CCc4ccccc4)C3)cc2)n1	-[5.79 µM]
Cc1ccccc1NC(=O)Cn1c(C)cc2nc3n(c(=O)c21)CCCCC3	-
